Data reported in the supplement of paper PMC3545927.
The other results are listed elsewhere or left out. The hit rate among all sequences tested is not known here.

Molecular target: furin, P09958
Assay: furin cleavage Z-score vs untreated control; higher = more cleavage, active = 3.5 or more, inactive = 1 or less, 8 variable residues between constant flanks
Experimental: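 Multiplexed peptide-cDNA fusion cleavage assay. 8-mer variable peptides flanked by constant Cys-Ala (N-term) and Ala-Gly-Asn-Ala-Ser-Ala-Ser-Ala (C-term) and conjugated to a cDNA oligonucleotide were bead-immobilised via the N-terminus. They were treated with purified furin at a 1:10 enzyme:substrate ratio in 50 mM HEPES pH 7.5, 1 mM CaCl2, 100 mM NaCl for 7.5, 15 or 30 min. Released cDNA was counted by next-generation sequencing, and log counts versus no-furin controls were lowess-adjusted and converted to robust Z-scores.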

Chain of furin, P09958 (P09958 whole entry): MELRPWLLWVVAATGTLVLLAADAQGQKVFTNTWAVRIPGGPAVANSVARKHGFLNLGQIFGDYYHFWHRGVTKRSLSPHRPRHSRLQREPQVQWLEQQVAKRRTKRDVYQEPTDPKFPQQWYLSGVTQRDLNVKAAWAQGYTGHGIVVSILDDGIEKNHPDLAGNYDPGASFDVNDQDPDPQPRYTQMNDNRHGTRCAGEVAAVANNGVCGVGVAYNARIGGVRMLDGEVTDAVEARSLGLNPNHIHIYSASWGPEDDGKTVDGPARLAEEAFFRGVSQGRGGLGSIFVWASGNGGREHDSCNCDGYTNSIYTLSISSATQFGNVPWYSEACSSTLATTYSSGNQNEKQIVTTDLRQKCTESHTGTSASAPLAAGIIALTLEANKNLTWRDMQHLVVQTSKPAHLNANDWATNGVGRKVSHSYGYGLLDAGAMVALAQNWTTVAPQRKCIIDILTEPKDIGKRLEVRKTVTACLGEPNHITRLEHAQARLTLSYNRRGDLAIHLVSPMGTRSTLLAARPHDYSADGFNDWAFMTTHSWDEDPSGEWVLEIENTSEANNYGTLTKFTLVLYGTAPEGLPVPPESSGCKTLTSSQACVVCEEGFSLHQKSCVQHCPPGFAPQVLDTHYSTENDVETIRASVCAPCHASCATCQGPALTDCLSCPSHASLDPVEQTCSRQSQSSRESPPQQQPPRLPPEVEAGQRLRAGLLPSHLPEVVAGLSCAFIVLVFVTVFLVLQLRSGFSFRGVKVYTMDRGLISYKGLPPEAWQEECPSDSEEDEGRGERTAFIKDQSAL

| Sequence | furin cleavage Z-score (7.5 min) | furin cleavage Z-score (15 min) | furin cleavage Z-score (30 min) |
| --- | --- | --- | --- |
| CAMELCSQHLAGNASASA [HC1705] | 2.69 | 0.76 (inactive) | 2.04 |
| CAMEENSQHLAGNASASA [HC18] | 0.787 (inactive) | 0.956 (inactive) | 2.04 |
| CAGGSAGHTVAGNASASA [HC355] | 0.866 (inactive) | -0.487 (inactive) | 0.0302 (inactive) |
| CAPVCCSMSYAGNASASA [HC1999] | 0.302 (inactive) | -0.969 (inactive) | 1.74 |
| CAFKTWLKAKAGNASASA [HC1156] | -0.496 (inactive) | -0.829 (inactive) | -0.782 (inactive) |
| CADLELITSCAGNASASA [HC1550] | 0.66 (inactive) | -0.229 (inactive) | 0.498 (inactive) |
| CASGARRRRCAGNASASA [FS-498] | 0.58 (inactive) | 0.416 (inactive) | 0.773 (inactive) |
| CASVLIARDQAGNASASA [HC1586] | 0.606 (inactive) | 0.779 (inactive) | -0.441 (inactive) |
| CADPQRSRRCAGNASASA [FS-986] | 0.928 (inactive) | 0.649 (inactive) | 1.13 |
| CAIPDRLRKCAGNASASA [FS-1014] | -0.934 (inactive) | -0.376 (inactive) | -0.995 (inactive) |
| CASQLRYRRCAGNASASA [FS-503] | 5.96 (active) | 7.81 (active) | 5.84 (active) |
| CAQVMRRRRCAGNASASA [FS-1558] | 7.16 (active) | 5.85 (active) | 4.82 (active) |
| CAQSLRCRRCAGNASASA [FS-623] | -0.625 (inactive) | -0.00103 (inactive) | -0.127 (inactive) |
| CAEHHRSRRCAGNASASA [FS-989] | 2.96 | 3.54 (active) | 3.96 (active) |
| CAFEMEECSQAGNASASA [HC1787] | -0.0244 (inactive) | -1.03 (inactive) | 0.747 (inactive) |
| CAEVPCHRSSAGNASASA [HC2397] | 0.159 (inactive) | 1.25 | 1.43 |

| Sequence | furin cleavage Z-score (7.5 min) | furin cleavage Z-score (15 min) | furin cleavage Z-score (30 min) |
| --- | --- | --- | --- |
| CASHSREGRSAGNASASA [FS-1281] | 2.57 | 1.17 | 3.76 (active) |
| CASTGYPKRSAGNASASA [FS-1616] | 0.639 (inactive) | -0.301 (inactive) | -0.705 (inactive) |
| CAEVRCHRPSAGNASASA [HC2353] | 1.89 | 0.104 (inactive) | -0.327 (inactive) |
| CAEVRRVGRSAGNASASA [FS-766] | 5.5 (active) | 6.28 (active) | 4.53 (active) |
| CASTGRVGRSAGNASASA [FS-1168] | 4.32 (active) | 6.64 (active) | 7 (active) |
| CAEVCCHRPSAGNASASA [HC2360] | 0.494 (inactive) | 0.659 (inactive) | -0.0079 (inactive) |
| CALYSRVGRSAGNASASA [FS-617] | 8 (active) | 8.87 (active) | 7.73 (active) |
| CAAIFQGPIDAGNASASA [NG8] | -1.22 (inactive) | 0.323 (inactive) | -1.13 (inactive) |
| CAMEECSQNLAGNASASA [HC1761] | -0.233 (inactive) | 0.845 (inactive) | 0.876 (inactive) |
| CAECEVPCHRAGNASASA [HC2460] | 1.55 | -0.187 (inactive) | 2.66 |
| CALPCRPQRSAGNASASA [FS-612] | 0.0451 (inactive) | 0.649 (inactive) | 1.4 |
| CAKPSKLKRSAGNASASA [FS-546] | 7.13 (active) | 8.9 (active) | 7.35 (active) |
| CAPAQRLARSAGNASASA [FS-1471] | 10.2 (active) | 11.3 (active) | 9.54 (active) |
| CAHPSPLKRSAGNASASA [FS-597] | -0.0472 (inactive) | 2.27 | 1.02 |
| CAPPQKAKRSAGNASASA [FS-70] | 10.3 (active) | 12.4 (active) | 10.2 (active) |
| CAPPQRTQRSAGNASASA [FS-1049] | 4.31 (active) | 5.78 (active) | 6.79 (active) |
